Reference: PubChem BioAssay (NCATS)
Results filed as inconclusive are left out. The source made the active and inactive calls. Calls come from the whole dose curve; as a rule, active = well fitted curve in the direction sought with a large enough effect; inconclusive = small, poorly fitted or top-dose-only effect, or another doubt; inactive = no such curve, though single readings can be large; an effect the other way counts as inactive or inconclusive.

Columns and labels:
[1] = qHTS of pediatric cancer cell lines to identify multiple opportunities for drug repurposing: Primary screen for control Hh wild type fibroblast cells (AID 1347106);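 note: a drop in luminescence marks cytotoxicity and a rise apparent proliferation; nearly all actives have a fitted effect of over 55% in size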
Procedure, shortened: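 Viability after 48 h compound treatment at 37C, 500-1,000 cells/well, read as ATP luminescence with CellTiter-Glo. Primary screens used 11-point (MIPE, 0.78 nM-46 µM) or 8-point (NPC, 0.59 nM-46 µM) final concentrations; follow-up screens used 11-point dilutions.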

[2] = qHTS of pediatric cancer cell lines to identify multiple opportunities for drug repurposing: Primary screen for Rh30 cells (AID 1347107); note: nearly all actives have a fitted effect of over 75% in size
Procedure, shortened: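 Cells (500-1,000/well) rested 5 h, then received compounds for 48 h; metabolically active cells were measured by CellTiter-Glo luminescence. Final concentrations spanned up to 46 µM (MIPE, 11-point) or 0.59 nM-46 µM (NPC, 8-point) in primary screens, 11-point in follow-ups.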

[3] = qHTS of pediatric cancer cell lines to identify multiple opportunities for drug repurposing: Primary screen for Rh41 cells (AID 1347108);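 note: luminescence drop marks cytotoxic hits; nearly all actives have a fitted effect of over 70% in size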
Procedure, shortened: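 Quantitative HTS format: each compound titrated (MIPE 11 points from 0.78 nM, NPC 8 points from 0.59 nM) onto cells plated 5 hours earlier. After 48 h at 37 degrees C, CellTiter-Glo luminescence was recorded.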
Note: series mostly up to about 46 µM.

| Compound | outcome [1] | outcome [2] | outcome [3] |
| --- | --- | --- | --- |
| CCC(C)(CN(C)C)OC(=O)c1ccccc1 (stereo unspecified) | inactive | inactive | inactive |
| CC(=O)Oc1cccc(O)c1 | inactive | inactive | inactive |
| CCOc1ccccc1O[C@H](c1ccccc1)[C@H]1CNCCO1 | inactive | inactive | inactive |
| NNc1nnc(NN)c2ccccc12 | inactive | inactive | inactive |
| O=C(O)CCCc1ccccc1 | inactive | inactive | inactive |
| OCc1ccc(Cl)cc1Cl | inactive | inactive | inactive |
| CC(=O)N(CC(O)CN(C(C)=O)c1c(I)c(C(=O)NCC(O)CO)c(I)c(C(=O)NCC(O)CO)c1I)c1c(I)c(C(=O)NCC(O)CO)c(I)c(C(=O)NCC(O)CO)c1I (stereo unspecified) | inactive | inactive | inactive |
| Cc1cc(C)nc(NS(=O)(=O)c2ccc(N)cc2)n1 | inactive | inactive | inactive |
| NCC1CCC(C(=O)Oc2ccc(CCC(=O)O)cc2)CC1 (stereo unspecified) | inactive | inactive | inactive |
| Cc1ccc(S(=O)(=O)NC(=O)NC2CCCCC2)cc1 | inactive | inactive | inactive |
| CC1(C)S[C@@H]2[C@H](NC(=O)C(C(=O)O)c3ccccc3)C(=O)N2[C@H]1C(=O)O (stereo partly specified) | inactive | inactive | inactive |
| C[C@@H](N)C(=O)O | inactive | inactive | inactive |
| CC(=O)N1C[C@H](O)C[C@H]1C(=O)O | inactive | inactive | inactive |
| O=C(O)/C=C/c1ccc(Cn2ccnc2)cc1 | inactive | inactive | inactive |
| OC[C@@H](O)[C@@H](O)[C@H](O)[C@H](O)CO | inactive | inactive | inactive |
| CCCCCCCC(=O)OCC(O)CO (stereo unspecified) | inactive | inactive | inactive |
| NS(=O)(=O)c1cc(-c2nn[nH]n2)c(NCc2cccs2)cc1Cl | inactive | inactive | inactive |
| O=C(CCBr)N1CCN(C(=O)CCBr)CC1 | inactive | inactive | inactive |
| NC(=O)CC[C@@H](N)C(=O)O | inactive | inactive | inactive |
| CCCCCC(N)=O | inactive | inactive | inactive |
| COc1ccc(C(=O)NCc2ccc(OCCN(C)C)cc2)cc1OC | inactive | inactive | inactive |
| Cc1cccc(C(=O)O)c1O | inactive | inactive | inactive |

| Compound | outcome [1] | outcome [2] | outcome [3] |
| --- | --- | --- | --- |
| OCCN1C[C@H](O)[C@@H](O)[C@H](O)[C@H]1CO | inactive | inactive | inactive |
| CN1CCN(C(=O)C2CCCCC2)CC1 | inactive | inactive | inactive |
| OC(CCN1CCCC1)(c1ccccc1)C1CCCCC1 (stereo unspecified) | inactive | inactive | inactive |
| CC(C)NC[C@@H](O)COc1ccc(CC(N)=O)cc1 | inactive | inactive | inactive |
| CC(=O)NS(=O)(=O)c1ccc(N)cc1 | inactive | inactive | inactive |
| O=C(OOC(=O)c1ccccc1)c1ccccc1 | inactive | inactive | inactive |
| COc1cc(O)cc(O)c1 | inactive | inactive | inactive |
| CC[C@]12CCCN3CCc4c(n(c5ccccc45)[C@@](O)(C(=O)OC)C1)[C@@H]32 | inactive | inactive | inactive |
| CNCc1ccccc1 | inactive | inactive | inactive |
| CCCNC(C)(C)COC(=O)c1ccccc1 | inactive | inactive | inactive |
| CO[C@@]1(NC(=O)C(C(=O)O)c2ccc(O)cc2)C(=O)N2C(C(=O)O)=C(CSc3nnnn3C)CO[C@@H]21 (stereo partly specified) | inactive | inactive | inactive |
| CN1CCCN=C1COC(=O)C(O)(c1ccccc1)C1CCCCC1 (stereo unspecified) | inactive | inactive | inactive |
| C=CCNC(N)=S | inactive | inactive | inactive |
| Cc1c(NC(=O)c2cccnc2)c(=O)n(-c2ccccc2)n1C | inactive | inactive | inactive |
| O=c1[nH]c(=O)n([C@H]2C[C@H](O)[C@@H](CO)O2)cc1I | inactive | inactive | – |
| C[N+]1(C)CCCC(OC(=O)C(O)(c2ccccc2)c2ccccc2)C1 (stereo unspecified) | inactive | inactive | inactive |
| C1CCN2C[C@@H]3C[C@@H](CN4CCCC[C@@H]34)[C@H]2C1 | inactive | inactive | inactive |
| NC(=O)N[C@@H](CCC(=O)O)C(=O)O | inactive | inactive | inactive |
| O=C(CN1CCNCC1)NC1CCCCC1 | inactive | inactive | inactive |
| NC(=O)NC1NC(=O)NC1=O (stereo unspecified) | inactive | inactive | inactive |
| O=C(O)CCC(=O)O | inactive | inactive | inactive |
| COCC(=O)Nc1c(I)c(C(=O)NCC(O)CO)c(I)c(C(=O)N(C)CC(O)CO)c1I (stereo unspecified) | inactive | inactive | inactive |
